± gives the standard deviation of the averaged measurements.

For this assay, the system named is Serratia marcescens K904 PosmB-luxCDABE reporter (pMQ747). Nature of the assay: PosmB-lux reporter fold induction (RLU/OD600 relative to no-compound control), highest over Biolog concentrations; higher = stronger Rcs reporter activation. The settings on record: wild type K904; 4 h. On the procedure:
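Serratia marcescens K904 (wild type) or its isogenic ΔrcsB mutant, carrying the Rcs-dependent PosmB-luxCDABE reporter plasmid pMQ747, was grown in LB at OD600 0.1 in Biolog Phenotype MicroArray plates PM11-20 for 4 h at 30-32°C. Each compound is present at 3-4 proprietary concentrations (not stated); per the Fig. S1 legend the value given is the highest fold over those wells. Three independent trials.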
In the case of `C[C@H]1c2cccc(O)c2C(=O)C2=C(O)[C@]3(O)C(=O)C(C(N)=O)=C(O)[C@@H](N(C)C)[C@@H]3[C@@H](O)[C@@H]21` [Doxycycline] (Biolog plate: PM13, well positions: C5-8), the “PosmB-lux reporter fold induction” value is 1.48 ± 0.11.

On to `COc1cc(Cc2cnc(N)nc2N)cc(OC)c1OC` [trimethoprim] (Biolog plate: PM16, well positions: B9-12), for which the “PosmB-lux reporter fold induction” value was 1.93 ± 0.91.

Consider `CC(C(=O)O)c1cccc(C(=O)c2ccccc2)c1` (stereo not given) [ketoprofen (an NSAID)] (Biolog plate: PM18, well positions: A2-4), for which the “PosmB-lux reporter fold induction” value is 1.95 ± 0.79.

Consider `O=C(O)/C=C/c1ccccc1` [cinnamic acid] (Biolog plate: PM19, well positions: C9-12), for which the “PosmB-lux reporter fold induction” value came out at 9.92 ± 5.1.

Regarding `OC(CCN1CCCCC1)(c1ccccc1)c1ccccc1` [pridinol] (Biolog plate: PM20, well positions: F9-12), the “PosmB-lux reporter fold induction” value was found to be 2.86 ± 0.61.

On to `[Cl][Cu][Cl]` [Cupric chloride] (Biolog plate: PM13, well positions: H1-4), for which the “PosmB-lux reporter fold induction” value is 1.13 ± 0.12.

For the compound `Cc1nnc(SCC2=C(C(=O)O)N3C(=O)[C@@H](NC(=O)Cn4cnnn4)[C@H]3SC2)s1` [Cefazolin] (Biolog plate: PM11, well positions: E1-4), the “PosmB-lux reporter fold induction” value worked out at 1.18 ± 0.073.

Take `Oc1c(Cl)cc(Cl)c(Cl)c1Cc1c(O)c(Cl)cc(Cl)c1Cl` [hexa-chlorophene] (Biolog plate: PM20, well positions: E9-12): the “PosmB-lux reporter fold induction” value worked out at 1.62 ± 0.6.

`COc1cc(NS(=O)(=O)c2ccc(N)cc2)ncn1` [sulfamono-methoxine] (Biolog plate: PM17, well positions: C9-12): the “PosmB-lux reporter fold induction” value is 1.35 ± 0.34.

As to `Cc1cc(NS(=O)(=O)c2ccc(N)cc2)no1` [Sulfa-methoxazole] (Biolog plate: PM12, well positions: G5-8), the “PosmB-lux reporter fold induction” value was determined as 2.26 ± 0.52.

As to `CC1(C)S[C@@H]2[C@H](NC(=O)Cc3ccccc3)C(=O)N2[C@H]1C(=O)O` [Penicillin G] (Biolog plate: PM12, well positions: A2-4), the “PosmB-lux reporter fold induction” value was 1.66 ± 0.23.

As to `CC(C)c1nc2nc(N)nc(N)c2nc1C(C)C` [2,4-Diamino-6,7-diisopropyl-pteridine] (Biolog plate: PM12, well positions: E1-4), the “PosmB-lux reporter fold induction” value is 2.38 ± 0.48.

For the compound `Cc1cc(C)nc(NS(=O)(=O)c2ccc(N)cc2)n1` [Sulfamethazine] (Biolog plate: PM12, well positions: D5-8), the “PosmB-lux reporter fold induction” value was determined as 3.6 ± 0.65.

As to `C[C@@H]1O[C@@H]1P(=O)(O)O` [Phosphomycin] (Biolog plate: PM16, well positions: A5-8), the “PosmB-lux reporter fold induction” value is 0.962 ± 0.25.

In the case of `CCCCC(CC)CNC(=N)NC(=N)NCCCCCCNC(=N)NC(=N)NCC(CC)CCCC` (stereo not given) [Alexidine] (Biolog plate: PM15, well positions: E1-4), the “PosmB-lux reporter fold induction” value is 2.48 ± 0.99.

Consider `CC(=O)O[C@H]1C[C@@]2(C)[C@@H](C[C@@H](O)[C@H]3[C@@]4(C)CC[C@@H](O)[C@@H](C)[C@@H]4CC[C@@]32C)/C1=C(\CCC=C(C)C)C(=O)O` [Fusidic acid] (Biolog plate: PM15, well positions: C5-8), for which the “PosmB-lux reporter fold induction” value came out at 1.01 ± 0.48.

Regarding `Oc1c(I)cc(Cl)c2cccnc12` [5-chloro-7-iodo-8-hydroxy-quinoline] (Biolog plate: PM16, well positions: A9-12), the “PosmB-lux reporter fold induction” value was 1.27 ± 0.55.

Turning to `O=[N+]([O-])c1ccc(-[n+]2nc(-c3ccccc3)nn2-c2ccc(I)cc2)cc1` [iodonitro tetrazolium violet] (Biolog plate: PM19, well positions: D5-8), the “PosmB-lux reporter fold induction” value was found to be 0.511 ± 0.27.

For the compound `CCOc1ccc2ccccc2c1C(=O)N[C@@H]1C(=O)N2[C@@H]1SC(C)(C)[C@@H]2C(=O)O` [Nafcillin] (Biolog plate: PM11, well positions: D9-12), the “PosmB-lux reporter fold induction” value came to 2.29 ± 0.21.

For `CO[C@@H]1[C@@H](O[C@@H]2O[C@H](C)[C@@H](O[C@H]3C[C@@](C)(O)[C@@H](OC(=O)CC(C)C)[C@H](C)O3)[C@H](N(C)C)[C@H]2O)[C@@H](CC=O)C[C@@H](C)[C@@H](O)/C=C/C=C/C[C@@H](C)OC(=O)C[C@H]1OC(C)=O` [josamycin] (Biolog plate: PM19, well positions: A2-4), the “PosmB-lux reporter fold induction” value came to 1.27 ± 0.74.

For `CO[C@@]1(NC(=O)Cc2cccs2)C(=O)N2C(C(=O)O)=C(COC(N)=O)CS[C@@H]21` [Cefoxitin] (Biolog plate: PM14, well positions: E1-4), the “PosmB-lux reporter fold induction” value is 4.05 ± 0.85.

As for `O=C(O)CN(CCOCCOCCN(CC(=O)O)CC(=O)O)CC(=O)O` (Biolog plate: PM14, well positions: H1-4), the “PosmB-lux reporter fold induction” value is 2.37 ± 0.77.

Regarding `CN(C)[C@@H]1C(O)=C(C(N)=O)C(=O)[C@@]2(O)C(O)=C3C(=O)c4c(O)ccc(Cl)c4[C@@H](O)[C@H]3C[C@@H]12` [Demeclocycline] (Biolog plate: PM11, well positions: D5-8), the “PosmB-lux reporter fold induction” value was 1.53 ± 0.45.

For `O=C(O)c1ccccc1S` [Thiosalicylic acid] (Biolog plate: PM17, well positions: A9-12), the “PosmB-lux reporter fold induction” value is 1.12 ± 0.27.

Turning to `NC[C@H]1O[C@H](O[C@H]2[C@H](O)[C@@H](O[C@H]3O[C@H](CO)[C@@H](O)[C@H](N)[C@H]3O)[C@H](N)C[C@@H]2N)[C@H](N)C[C@@H]1O` [Tobramycin] (Biolog plate: PM12, well positions: F1-4), the “PosmB-lux reporter fold induction” value is 1.6 ± 0.2.

In the case of `CCn1cc(C(=O)O)c(=O)c2cc(F)c(N3CCNCC3)cc21` [norfloxacin] (Biolog plate: PM16, well positions: B1-4), the “PosmB-lux reporter fold induction” value stood at 1.02 ± 0.2.

In the case of `Cn1cnc([N+](=O)[O-])c1Sc1ncnc2[nH]cnc12` [azathioprine] (Biolog plate: PM18, well positions: B9-12), the “PosmB-lux reporter fold induction” value came out at 0.797 ± 0.12.

With `O=C1C=C(O)C(=O)c2ccccc21` [lawsone] (Biolog plate: PM19, well positions: E9-12), the “PosmB-lux reporter fold induction” value came to 1.63 ± 0.34.

With `CC1(C)S[C@@H]2[C@H](NC(=O)[C@H](N)c3ccccc3)C(=O)N2[C@H]1C(=O)O` [Ampicillin] (Biolog plate: PM13, well positions: A2-4), the “PosmB-lux reporter fold induction” value was 1.39 ± 0.02.

Turning to `NCC[C@H](O)C(=O)N[C@@H]1C[C@H](N)[C@@H](O[C@H]2O[C@H](CN)[C@@H](O)[C@H](O)[C@H]2O)[C@H](O)[C@H]1O[C@H]1O[C@H](CO)[C@@H](O)[C@H](N)[C@H]1O` [Amikacin] (Biolog plate: PM11, well positions: A2-4), the “PosmB-lux reporter fold induction” value was 1.4 ± 0.2.

Regarding `CO[C@@]1(NC(=O)CSCC#N)C(=O)N2C(C(=O)O)=C(CSc3nnnn3C)CS[C@@H]21` [Cefmetazole] (Biolog plate: PM15, well positions: A9-12), the “PosmB-lux reporter fold induction” value was 1.21 ± 0.23.

As for `CCn1nc(C(=O)O)c(=O)c2cc3c(cc21)OCO3` [cinoxacin] (Biolog plate: PM16, well positions: D9-12), the “PosmB-lux reporter fold induction” value was 2.46 ± 0.85.

For the compound `C[C@H]1O[C@@H](n2cc(F)c(=O)[nH]c2=O)[C@H](O)[C@@H]1O` [5-fluoro-5'-deoxyuridine] (Biolog plate: PM18, well positions: H1-4), the “PosmB-lux reporter fold induction” value stood at 1.12 ± 0.19.

`[Na+].[O]=[V](=[O])[O-]` [Sodium metavanadate] (Biolog plate: PM14, well positions: F9-12): the “PosmB-lux reporter fold induction” value was found to be 3.94 ± 1.2.

On to `NC(CO)C(=O)NNCc1ccc(O)c(O)c1O` (stereo not given) [Benserazide] (Biolog plate: PM20, well positions: A9-12), for which the “PosmB-lux reporter fold induction” value came out at 1.16 ± 0.17.

Regarding `CO/N=C(\C(=O)N[C@@H]1C(=O)N2C(C(=O)O)=C(CSc3nc(=O)c(O)nn3C)CS[C@H]12)c1csc(N)n1` [Ceftriaxone] (Biolog plate: PM11, well positions: G1-4), the “PosmB-lux reporter fold induction” value was 1.64 ± 0.43.

On to `CO[C@@]1(NC(=O)C(C(=O)O)c2ccc(O)cc2)C(=O)N2C(C(=O)O)=C(CSc3nnnn3C)CO[C@@H]21` (stereo not given in full) [Moxalactam] (Biolog plate: PM13, well positions: H5-8), for which the “PosmB-lux reporter fold induction” value is 1.69 ± 0.24.

Turning to `CC(Oc1ccccc1)C(=O)N[C@@H]1C(=O)N2[C@@H]1SC(C)(C)[C@@H]2C(=O)O` (stereo not given in full) [phenethicillin] (Biolog plate: PM19, well positions: F1-4), the “PosmB-lux reporter fold induction” value was determined as 86 ± 19.

In the case of `Cc1ccc2c(Cl)cc(Cl)c(O)c2n1` [5,7-Dichloro-8-hydroxy-quinaldine] (Biolog plate: PM15, well positions: B9-12), the “PosmB-lux reporter fold induction” value was determined as 2.01 ± 0.87.

With `O=c1ccc2ccccc2o1` [coumarin] (Biolog plate: PM19, well positions: A9-12), the “PosmB-lux reporter fold induction” value is 1.03 ± 0.14.

(Values after the supplement of paper PMC9942566.)
